Assay results as given in PubChem BioAssay.
Some of the results follow. Results filed as inconclusive are left out. Values without a mark were called inactive. Calls of active or inactive are those of the source.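 The calls were made as follows, unless noted: active = thallium entry rate above the same plate's blocked-transporter control wells by more than 3 SD; inconclusive = the two repeat wells disagree; inactive = the rest.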

How the values were obtained:
[1] = biological target: Solute carrier family 12 member 5 (Homo sapiens) (UniProt Q9H2X9); assay: KCC2 modulators in sodium-free buffer, confirmation, cell-based, HEK293 KCC2, thallium flux, secondary assay (AID 1713;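 active = thallium flux slope above the same plate's solvent-only control mean plus 3 SD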); conditions: FluoZin2 fluorescence, at 10 µM, stronger effect = higher value
Solute carrier family 12 member 5 (Homo sapiens), sequence (Q9H2X9 whole entry, looked up): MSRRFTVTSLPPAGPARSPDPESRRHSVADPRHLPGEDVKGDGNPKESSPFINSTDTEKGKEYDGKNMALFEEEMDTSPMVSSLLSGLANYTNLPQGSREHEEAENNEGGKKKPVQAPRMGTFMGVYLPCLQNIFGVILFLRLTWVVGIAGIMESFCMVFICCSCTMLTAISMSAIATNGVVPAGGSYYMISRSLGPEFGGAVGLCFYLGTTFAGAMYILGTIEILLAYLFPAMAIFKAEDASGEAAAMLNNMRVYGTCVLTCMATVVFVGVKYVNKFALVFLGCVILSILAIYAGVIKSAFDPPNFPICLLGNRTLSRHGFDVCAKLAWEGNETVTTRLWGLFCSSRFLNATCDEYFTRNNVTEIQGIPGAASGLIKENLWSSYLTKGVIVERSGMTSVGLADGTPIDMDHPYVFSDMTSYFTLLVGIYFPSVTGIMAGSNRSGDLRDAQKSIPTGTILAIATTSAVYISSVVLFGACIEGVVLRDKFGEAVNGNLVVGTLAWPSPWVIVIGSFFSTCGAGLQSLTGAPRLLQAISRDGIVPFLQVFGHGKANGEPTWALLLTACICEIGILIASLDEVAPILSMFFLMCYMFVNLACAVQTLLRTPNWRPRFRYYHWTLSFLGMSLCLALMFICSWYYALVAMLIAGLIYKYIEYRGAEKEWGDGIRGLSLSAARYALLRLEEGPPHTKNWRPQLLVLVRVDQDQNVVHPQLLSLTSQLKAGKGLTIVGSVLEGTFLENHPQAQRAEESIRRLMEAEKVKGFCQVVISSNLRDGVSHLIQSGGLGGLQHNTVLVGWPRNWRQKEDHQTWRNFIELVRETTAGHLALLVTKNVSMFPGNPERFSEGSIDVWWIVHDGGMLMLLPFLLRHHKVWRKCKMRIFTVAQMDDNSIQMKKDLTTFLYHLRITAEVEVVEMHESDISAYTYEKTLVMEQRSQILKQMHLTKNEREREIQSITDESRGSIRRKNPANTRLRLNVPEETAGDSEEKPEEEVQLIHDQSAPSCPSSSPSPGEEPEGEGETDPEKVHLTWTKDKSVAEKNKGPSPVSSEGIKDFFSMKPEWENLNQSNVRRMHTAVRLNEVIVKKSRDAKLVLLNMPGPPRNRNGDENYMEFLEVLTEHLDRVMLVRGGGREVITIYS

[2] = PubChem AID 1714; conditions: HEK293-KCC2 + bumetanide/ouabain, thallium flux FluoZin2; at 10 µM; stronger effect = higher value;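 also: raw slope of fluorescence over initial fluorescence between 10 and 20 s after thallium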
[3] = biological target: Solute carrier family 12 member 5 (Homo sapiens) (UniProt Q9H2X9); assay: KCC2 modulators without ouabain present, confirmation, cell-based, HEK293 KCC2, thallium flux, FluoZin2, secondary assay 2 (AID 1715;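 active = thallium flux slope more than 3 SD above or below the plate's solvent-only control mean, mostly below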;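 also: raw slope with 0.1% DMSO as baseline and bumetanide as block control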); conditions: HEK293-KCC2, thallium flux FluoZin2 fluorescence; at 10 µM; actives lie on both sides; F/F0 rise rate, 10–20 s post-thallium
[4] = thallium flux modulation in parental HEK cells, confirmation, counter-screen for KCC2 modulator project, cell-based, counterscreen 1 (AID 1716;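 active = thallium flux rate significantly above the same plate's solvent-only control wells, beyond their mean plus 3 SD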); conditions: HEK293 parental cells, thallium flux FluoZin2, ouabain; at 10 µM; baseline-ratio fluorescence slope, 10–20 s after thallium
[5] = biological target: Solute carrier family 12 member 5 (Homo sapiens) (UniProt Q9H2X9); assay: KCC2 inhibitors and activators, ouabain retest, confirmation, HEK-KCC2 cells (AID 1717;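 active = thallium flux slope beyond 3 SD from same-plate DMSO control mean in most replicates, usually higher, sometimes lower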;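 also: slope of initial-normalized fluorescence between seconds 10 and 20 after thallium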); conditions: HEK293-KCC2, thallium flux FluoZin2 fluorescence, at 10 µM, bidirectional: low = inhibitor, high = activator
[6] = native HEK Tl+ uptake effects, second counter-screen – HEK cells, counterscreen 2, counter-screen for KCC2 modulator project, confirmation (AID 1718;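 active = thallium flux slope above the same plate's solvent-control mean plus 3 SD in both duplicate wells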;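 also: run without ouabain in cells lacking the KCC2 cotransporter; slope of fluorescence scaled to its starting value between 10 and 20 s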); conditions: HEK293 parental, thallium flux FluoZin-2 fluorescence slope; at 10 µM

Row | Compound | normalised thallium flux (F/F0 slope) [1] | normalized thallium flux [2] | normalized thallium flux [3] | thallium flux rate (normalised fluorescence) [4] | raw Tl+ flux slope (below DMSO = inhibition, above = activation) [5] | thallium flux slope [6]
1 | Cc1ccc(/C=N/NC(=S)NC2CCCCC2)o1 | 0.0109 | 0.0268 (active) | 0.0327 | 0.0111 (active) | 0.0502 (active) | –
2 | NC(=O)NC(=O)CSc1nc2cc([N+](=O)[O-])ccc2n1-c1cccc(C(F)(F)F)c1 | 0.00549 | 0.0122 (active) | 0.0326 | 0.0113 (active) | – | –
3 | COc1ccc(CNC(=O)CCn2cccc2)cc1 | 0.0171 | 0.00443 | 0.0307 | 0.00777 | 0.0168 | 0.0101
4 | C=CCNC(=S)NNC(=O)COc1c(Cl)cc(Cl)cc1Cl | 0.0146 (active) | 0.0275 (active) | 0.0376 | 0.0266 (active) | 0.03 (active) | –
5 | Cc1ccc(N2C(=O)C(Cc3ccccc3)NC2=S)cc1 (stereo unspecified) | 0.00991 | 0.0247 (active) | 0.032 | 0.0128 (active) | 0.0236 | –
6 | Cc1nc(SCC(=O)N2CCc3ccccc3C2)c2c(C)c(C)sc2n1 | 0.0151 | 0.00522 | 0.0244 (active) | 0.00764 | 0.0144 | 0.0108
7 | Cc1nn(-c2ccccc2)c2sc(C(=O)N(Cc3ccco3)C(C)C(=O)NC(C)(C)C)cc12 (stereo unspecified) | 0.00786 | 0.00436 | 0.0324 | 0.00693 | 0.0198 | 0.0103
8 | COc1ccc(NC(=O)COC(=O)c2ccc(NS(=O)(=O)/C=C/c3ccccc3)cc2)cc1 | 0.00992 | 0.00679 | 0.0304 | 0.00722 | 0.0244 | –
9 | Cc1nnc(SC(C(=O)Nc2cc(Cl)cc(Cl)c2)c2ccccc2)[nH]c1=O (stereo unspecified) | 0.00885 | 0.00559 | 0.0302 | 0.00486 (active) | 0.0159 (active) | –
10 | Cc1nc(SCc2ccc(F)cc2)c([N+](=O)[O-])[nH]1 | 0.00918 | 0.00631 | 0.0237 (active) | 0.00609 | 0.0255 (active) | 0.00995
11 | C=CCNC(=S)N/N=C/c1ccc(C)s1 | 0.0134 (active) | 0.0311 (active) | 0.0287 | 0.0119 (active) | 0.0521 (active) | –
12 | COCCNc1nc(-n2nc(C)cc2C)nc2sc3c(c12)CCCC3 | 0.00873 | 0.00523 | 0.0328 | 0.00524 (active) | 0.0165 (active) | 0.00908
13 | C/C(=N\NC(=S)Nc1ccc(C)cc1)c1cc2ccccc2o1 | 0.00692 | 0.0677 (active) | 0.0558 (active) | 0.0375 (active) | 0.0575 (active) | 0.0352 (active)
14 | CCc1c(SCCC(=O)O)nc2ccccc2c1C | 0.00619 | 0.00439 | 0.0283 | 0.00913 (active) | 0.0166 | 0.0104
15 | Cc1ccccc1N/N=C/c1ccc(N2CCOCC2)cc1 | 0.0119 (active) | 0.00874 (active) | 0.0362 | 0.00826 | 0.0234 | –
16 | c1ccc2c(C[n+]3csc4ccccc43)cccc2c1 | 0.0079 | 0.0261 (active) | 0.0399 (active) | 0.0169 (active) | 0.0315 (active) | 0.0219 (active)
17 | CS(=O)(=O)c1sc(C(=O)NC(=S)Nc2ccc(OC(F)(F)F)cc2)c2c1C=CCC2 | 0.00979 | 0.0362 (active) | 0.0324 | 0.0134 (active) | 0.0498 (active) | –
18 | Cc1ccccc1-c1n[nH]c(=S)n1/N=C/c1ccc(-c2ccccc2Br)o1 | 0.0093 | 0.016 (active) | 0.0304 | 0.00991 (active) | – | –
19 | O=C(CCC(=O)OCc1cccc(C(=O)Oc2ccccc2)c1)Nc1cccc2ccccc12 | 0.00618 | 0.00434 | 0.0284 | 0.00695 | 0.0171 | 0.00997
20 | CC(C)C1Nc2c(C(=O)O)cccc2C(Nc2ccccc2C(=O)O)C1(C)C (stereo unspecified) | 0.00578 | 0.00489 | 0.0236 (active) | 0.00619 (active) | 0.0131 (active) | –
21 | CCC(=O)NC(=Nc1nc2ccccc2s1)NC(=O)CC | 0.00696 | 0.0683 (active) | 0.0951 (active) | 0.0894 (active) | 0.0811 (active) | 0.0859 (active)
22 | Cc1ccc(/C=N/NC(=S)Nc2cccc(S(=O)(=O)N(C)C)c2)o1 | 0.00805 | 0.0101 (active) | 0.028 | 0.0106 (active) | – | –
23 | Cc1oc(C(N)=O)cc1COc1ccc(C(N)=O)cc1 | 0.01 | 0.00743 | 0.0348 | 0.00438 | 0.0196 | 0.0116

Row | Compound | normalised thallium flux (F/F0 slope) [1] | normalized thallium flux [2] | normalized thallium flux [3] | thallium flux rate (normalised fluorescence) [4] | raw Tl+ flux slope (below DMSO = inhibition, above = activation) [5] | thallium flux slope [6]
24 | Cc1onc(-c2ccccc2)c1C(=O)NNC(=S)NC(=O)c1ccc(F)cc1 | 0.00605 | 0.0254 (active) | 0.0354 | 0.018 (active) | 0.0299 (active) | 0.0217 (active)
25 | S=c1nccc(-c2cc(Cl)sc2Cl)[nH]1 | 0.00959 | 0.0101 (active) | 0.0372 | 0.0107 (active) | – | –
26 | CCc1cc(-c2n[nH]c(=S)n2CC(C)C)cs1 | 0.0137 (active) | 0.0351 (active) | 0.0359 | 0.0146 (active) | 0.0381 (active) | 0.0129 (active)
27 | Cc1ccc(Nc2nnc(SCC(=O)c3cc4ccccc4o3)s2)cc1C | 0.00887 | 0.00668 | 0.0195 (active) | 0.00694 | 0.00819 (active) | 0.00899
28 | Cc1ccc(C2CC(=O)NC(SCC(=O)OCc3ccccc3)=C2C#N)o1 (stereo unspecified) | 0.0147 | 0.00407 | 0.0273 | 0.00691 | 0.0133 (active) | 0.00974
29 | Cc1c(NC(=O)CSc2cccc3cccnc23)c(=O)n(-c2ccccc2)n1C | 0.0141 (active) | 0.0374 (active) | 0.0314 | 0.0256 (active) | 0.0324 (active) | –
30 | Cc1ccc(OCc2n[nH]c(=S)n2-c2ccc(C)cc2)cc1 | 0.0109 | 0.094 (active) | 0.0355 | 0.0134 (active) | – | –
31 | COc1ccc(-n2c(=S)[nH]c3sc4c(c3c2=O)CCc2ccccc2-4)cc1 | 0.0163 (active) | 0.0262 (active) | 0.0334 | 0.0162 (active) | 0.0311 (active) | –
32 | CCn1c(=S)[nH]c2sc3c(c2c1=O)CCCCC3 | 0.0279 (active) | 0.092 (active) | 0.0959 (active) | 0.0964 (active) | 0.0856 (active) | 0.1 (active)
33 | O=C1/C(=C\c2ccsc2)NC(=S)N1c1ccccc1 | 0.024 (active) | 0.0414 (active) | 0.039 (active) | 0.0238 (active) | 0.0341 (active) | 0.024 (active)
34 | COc1ccc(C(=O)NN(C)c2nc(-c3ccccc3)cc(C)c2S(C)(=O)=O)cc1 | 0.0121 (active) | 0.0071 | 0.0316 | 0.00831 | 0.0204 | 0.0107
35 | O=[N+]([O-])c1c(NCCO)cc(Sc2nc3ccccc3s2)c2nonc12 | 0.0147 (active) | 0.0297 (active) | 0.0332 | 0.0134 (active) | 0.0556 (active) | 0.0128 (active)
36 | N=c1oc2ccccc2cc1C(=O)N/N=C/c1ccccc1 | 0.00592 (active) | 0.00648 | 0.0291 | 0.00736 | 0.0198 (active) | –
37 | COc1ccc(-c2nc(CS(=O)CC(=O)N3CCc4ccccc4C3)c(C)o2)cc1 (stereo unspecified) | 0.00722 | 0.00429 | 0.0225 (active) | 0.00707 | 0.0124 (active) | 0.00907
38 | COc1ccc(NC(=O)N2CCC(Cc3ccccc3)CC2)cc1 | 0.00655 | 0.00529 | 0.0303 | 0.00728 | 0.0137 (active) | –
39 | CCc1ccc2nc3sc(C(=O)Nc4nnc(CC)s4)c(N)c3cc2c1 | 0.00632 | 0.000813 (active) | 0.0241 (active) | 0.00534 (active) | 0.0132 (active) | –
40 | CN(C)S(=O)(=O)c1cccc(NC(=S)N/N=C/C(=O)c2ccccc2)c1 | 0.014 (active) | 0.0308 (active) | 0.0323 | 0.0158 (active) | 0.0279 | 0.0129 (active)
41 | O=C(CSc1nnc(-c2cccs2)n1Cc1ccccc1)N1CCc2ccccc2C1 | 0.00645 | 0.00334 (active) | 0.0237 (active) | 0.00608 (active) | 0.0136 (active) | 0.00891 (active)
42 | O=C(N/N=C/c1coc2ccccc2c1=O)c1cc2ccccc2o1 | 0.0123 | 0.0194 (active) | 0.0374 | 0.0141 (active) | 0.0271 (active) | 0.0106
43 | O=C(O)CCN(Cc1ccccc1)S(=O)(=O)c1c(Cl)cccc1Cl | 0.00789 | 0.00499 | 0.027 (active) | 0.00714 | 0.012 (active) | 0.0112
44 | CCOc1ccc(NC(=O)CN(C)CC(=O)Nc2cccc(Cl)c2C)cc1OCC | 0.00801 | 0.00595 | 0.0338 | 0.00749 | 0.0213 | 0.0107
45 | CCCOC(=O)CC1C(=O)NCCN1Cc1ccc(F)cc1 (stereo unspecified) | 0.00813 | 0.00582 | 0.0278 | 0.0066 | 0.019 | 0.00872
